# Source: PubChem BioAssay (EPA / NIEHS)
# Inconclusive results are not listed. Calls of active or inactive are those of the source. Rule for the calls, unless noted: active = hit-call score of the fitted dose curve at least 0.9, where 1 is the maximum; inactive = score below 0.9.
# Assays:
# [1] = CCTE_Shafer_MEA_dev_per_network_spike_spike_percent: CCTE's Neural Network Formation Assay for Percent of Spikes in a Network Spike, Shafer Lab (AID 2284054)
# Outline: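 Metric: fraction of spikes falling in a 0.05 s window at network-spike peaks. Recordings were made on days 5, 7, 9 and 12 and collapsed by trapezoidal AUC. Cultures were rat cortical neurons on MEA plates, dosed continuously from plating, re-dosed at media changes.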
# [2] = CCTE_Shafer_MEA_dev_AB: CCTE's Alamar Blue Assay for Cytotoxicity in the Neural Network Formation Assay, Shafer Lab (AID 2284083; active = hit-call score of the fitted dose curve at least 0.9, where 1 is the maximum;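 note: resazurin reduction fluorescence as viability of cultured neurons; twelve days of exposure from plating with re-dosing on DIV 5 and 9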)
# Outline: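 Cytotoxicity companion to the developmental MEA: primary rat cortical neurons, 12-day exposure starting day 0, compound refreshed DIV 5 and 9; resazurin fluorescence, fitted against DMSO vehicle.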
# [3] = CCTE_Shafer_MEA_dev_mutual_information_norm: CCTE's Neural Network Formation Assay for Mutual Information Normalization, Shafer Lab (AID 2284091);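 note: mutual information between electrodes summarised as area under curve across four recording days; potency is for a decrease in mutual information relative to DMSO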
# Outline: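 Shared information across electrodes, tracked on days 5, 7, 9 and 12 of network development and collapsed as trapezoidal area under the curve. Rat cortical cultures were treated continuously from plating, with treatment renewed at feeds on DIV 5 and 9; DMSO baseline, negative-direction fit.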
# [4] = CCTE_Shafer_MEA_dev_correlation_coefficient_mean: CCTE's Neural Network Formation Assay for Mean Correlation Coefficient, Shafer Lab (AID 2284093);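 note: well mean pairwise spike train correlation integrated as AUC over recording days 5 to 12; potency fitted for loss of correlation relative to DMSO vehicle wells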
# Outline: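 Extracellular firing from rat cortical networks on 48-well MEAs, DMSO-referenced, negative fitting direction. Compound present from plating to DIV12; mean pairwise correlation per well integrated over DIV5–12 recordings by trapezoidal AUC.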
# [5] = CCTE_Mundy_HCI_Cortical_Synap_Neur_Matur_NeuriteSpotCountPerNeuriteLength: CCTE's Synaptogenesis and Neurite Maturation Assay in rat cortical cells for Neurite Spot Count per Neurite Length, Mundy Lab (AID 2284210)
# Outline: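 Synaptophysin spots per unit neurite length, measured by automated imaging of MAP2/synaptophysin/Hoechst-stained neurons. Cultures from rat cortex received chemical at DIV 7 with media change through DIV 12; glial growth arrested by AraC at DIV 5; DMSO baseline.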
# [6] = CCTE_Mundy_HCI_Cortical_Synap_Neur_Matur_BPCount: CCTE's Synaptogenesis and Neurite Maturation Assay in rat cortical cells for Branch Point Count, Mundy Lab (AID 2284211)
# Outline: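 In this multiplexed morphology assay, cortical cells from rat receive chemicals at DIV 7 and are fixed at DIV 12, then immunostained and imaged; branch points are counted, with DMSO as baseline.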
# [7] = CCTE_Mundy_HCI_Cortical_NOG_NeuriteCount: CCTE's Neurite Outgrowth Assay in rat cortical cells for Neurite Count, Mundy Lab (AID 2284212);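 note: cells fixed about two days after chemical exposure began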
# Outline: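 Rat cortical primary cells; compound added 2 h post-plating, 1/10 dilution of working solution. Anti-betaIII-tubulin/AF488 ICC; ArrayScan neurite count vs DMSO.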
# [8] = CCTE_Mundy_HCI_Cortical_NOG_NeuriteLength: CCTE's Neurite Outgrowth Assay in rat cortical cells for Neurite Length, Mundy Lab (AID 2284213);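 note: neurites imaged about 48 to 50 h after chemical exposure began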
# Outline: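 First, rat primary cortical cells were plated and, 2 h later, given test chemical as a 1/10 dilution. Finally, βIII-tubulin immunostaining enabled automated imaging of neurite length.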
# [9] = CCTE_Mundy_HCI_Cortical_Synap_Neur_Matur_NeuriteLength: CCTE's Synaptogenesis and Neurite Maturation Assay in rat cortical cells for Neurite Length, Mundy Lab (AID 2284214)
# Outline: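 DMSO-normalised neurite length, from high-content imaging of anti-MAP2-stained rat cortical cells fixed at DIV 12. Glia were suppressed with AraC (DIV 5) before chemical exposure from DIV 7.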
# [10] = CCTE_Mundy_HCI_Cortical_Synap_Neur_Matur_NeuriteSpotCountPerNeuron: CCTE's Synaptogenesis and Neurite Maturation Assay in rat cortical cells for Neurite Spot Count per Neuron Count, Mundy Lab (AID 2284215)
# Outline: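 Rat primary cortical cells received AraC at DIV 5, then chemicals with a media change at DIV 7, and were fixed at DIV 12. Synaptophysin puncta on MAP2-stained neurites per neuron were counted by high-content imaging, fitted relative to DMSO.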
# [11] = CCTE_Mundy_HCI_Cortical_Synap_Neur_Matur_SynapseCount: CCTE's Synaptogenesis and Neurite Maturation Assay in rat cortical cells for Synapse Count, Mundy Lab (AID 2284218)
# Outline: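 Endpoint: synapses/neuron by HCI (synaptophysin puncta on MAP2-labelled neurites, Hoechst nuclei). Rat primary cortical cells, AraC DIV 5, dosed DIV 7, fixed DIV 12; DMSO negative control.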
# [12] = CCTE_Mundy_HCI_hN2_NOG_NeuriteLength: CCTE's Neurite Outgrowth Assay in human hN2 cells for Neurite Length, Mundy Lab (AID 2284220; active = hit-call score of the fitted dose curve at least 0.9, where 1 is the maximum)
# Outline: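 Plate hNP1-derived neurons, then add chemical 2 h later as a 1/10 dilution. Stain with anti-βIII-tubulin then Alexa Fluor-488 secondary, and image automatically to measure neurite length.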
# [13] = CCTE_Mundy_HCI_hN2_NOG_NeuronCount: CCTE's Neurite Outgrowth Assay in human hN2 cells for Neuron Count, Mundy Lab (AID 2284221; active = hit-call score of the fitted dose curve at least 0.9, where 1 is the maximum)
# Outline: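 Read-out is the number of betaIII-tubulin-positive neurons imaged by automated high-content analysis, with DMSO as negative control.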
# [14] = CCTE_Mundy_HCI_Cortical_Synap_Neur_Matur_NeuriteCount: CCTE's Synaptogenesis and Neurite Maturation Assay in rat cortical cells for Neurite Count, Mundy Lab (AID 2284222);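 note: exposure from day 7 to day 12 in vitro with readout at day 12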
# Outline: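 In this multiplexed morphology readout, rat primary cortical neurons are fixed at DIV 12 following dosing at DIV 7 and stained for MAP2, synaptophysin and nuclei. High-content image analysis yields neurite count.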
# [15] = CCTE_Mundy_HCI_Cortical_Synap_Neur_Matur_CellBodySpotCount: CCTE's Synaptogenesis and Neurite Maturation Assay in rat cortical cells for Cell Body Spot Count, Mundy Lab (AID 2284223)
# Outline: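 Rat primary cortical cultures received AraC at DIV 5 to arrest glia, were dosed with chemical at DIV 7 with media change, and were fixed at DIV 12 (288.33 h). Synaptophysin puncta on MAP2-positive cell bodies per neuron were counted by high-content imaging versus DMSO.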
# [16] = CCTE_Mundy_HCI_hNP1_Pro_ResponderAvgInten: CCTE's Proliferation Assay in human neuroprogenitor cells, Mundy Lab (AID 2284224; active = hit-call score of the fitted dose curve at least 0.9, where 1 is the maximum)
# Outline: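 Proliferation was scored as BrdU labelling intensity in human neural progenitors derived from WA09 embryonic cells, measured 26.25 hours after chemical dosing. Activity was fitted relative to DMSO.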
# [17] = CCTE_Mundy_HCI_Cortical_NOG_NeuronCount: CCTE's Neurite Outgrowth Assay in rat cortical cells for Neuron Count, Mundy Lab (AID 2284236; active = hit-call score of the fitted dose curve at least 0.9, where 1 is the maximum;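 note: neurons counted by imaging betaIII-tubulin and Hoechst stained cortical cells; cells exposed to compound for about 48 hours before fixation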)
# Outline: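 Read-out: neuron number by high-content imaging of betaIII-tubulin (Alexa Fluor-488) and Hoechst-labelled rat primary cortical cells.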
# [18] = CCTE_Mundy_HCI_Cortical_NOG_BPCount: CCTE's Neurite Outgrowth Assay in rat cortical cells for Branch Point Count, Mundy Lab (AID 2284237);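 note: branch points counted about two days after chemical exposure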
# Outline: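 Measured 50.33 h after dosing, this morphology endpoint uses rat primary cortical cultures labelled for betaIII-tubulin. Branch points are quantified by high-content imaging, with DMSO as negative control and baseline.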
# [19] = CCTE_Mundy_HCI_hNP1_Casp3_7: CCTE's Caspase-Glo 3/7 Assay in human neuroprogenitor cells for Apoptosis, Mundy Lab (AID 2284240)
# Outline: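 Apoptosis is scored by activated caspase-3/7 luminescence in WA09-derived neural progenitor cells, measured 26.5 h after chemical dosing. Values represent gain of signal relative to DMSO vehicle.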
# [20] = CCTE_Mundy_HCI_hNP1_CellTiter: CCTE's Cell Titer-Glo 2 Assay in human neuroprogenitor cells for Viability, Mundy Lab (AID 2284241; active = hit-call score of the fitted dose curve at least 0.9, where 1 is the maximum;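 note: a hit is a drop in ATP luminescence versus DMSO meaning reduced viability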)
# Outline: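 Human neural progenitor cells (hNP1, WA09-derived) were plated on poly-L-ornithine/laminin and grown 40 to 44 hours at 37 °C, 5% CO2 before chemical addition. Twenty-four hours later, ATP was measured by CellTiter-Glo luminescence; loss of signal versus DMSO indicates reduced viability.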
# [21] = CCTE_Mundy_HCI_Cortical_Synap_Neur_Matur_NeuronCount: CCTE's Synaptogenesis and Neurite Maturation Assay in rat cortical cells for Neuron Count, Mundy Lab (AID 2284242; active = hit-call score of the fitted dose curve at least 0.9, where 1 is the maximum;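 note: hits reduce neuron count versus DMSO baseline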)
# Outline: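 Measured at DIV 12: fluorescently labelled neurons (Hoechst nuclei, MAP2) in rat primary cortical cultures, counted by high-content imaging. AraC suppressed glia from DIV 5; DMSO served as negative control.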
structure (smiles),measurement,setting,value
CCC[CH2][Sn]([CH2]CCC)([CH2]CCC)[O][Sn]([CH2]CCC)([CH2]CCC)[CH2]CCC,AC50,[1],77 nM (active)
same,AC50,[2],45.5 nM (active)
same,AC50,[3],34.5 nM (active)
same,AC50,[4],33.5 nM (active)
same,outcome,[5],inactive
same,AC50,[6],23 nM (active)
same,AC50,[7],27.8 nM (active)
same,AC50,[8],22.1 nM (active)
same,AC50,[9],14.5 nM (active)
same,AC50,[10],22.6 nM (active)
same,AC50,[11],22 nM (active)
same,AC50,[12],43.6 nM (active)
same,AC50,[13],31.9 nM (active)
same,outcome,[14],inactive
same,AC50,[15],31.1 nM (active)
same,AC50,[16],125 nM (active)
same,AC50,[17],31.1 nM (active)
same,AC50,[18],27.7 nM (active)
same,AC50,[19],115 nM (active)
same,AC50,[20],57.2 nM (active)
same,AC50,[21],10.8 nM (active)
